Assay [1] can be described thus: qHTS assay to identify small molecule antagonists of the glucocorticoid receptor (GR) signaling pathway - cell viability counter screen (AID 720693; also: nearly all actives have a fitted effect of over 55% in size; also: potency is read from the fitted curve at half-maximal effect). (In general: qHTS replaces the single test concentration by a dilution series.)
The nature of assay [2]: qHTS assay for identifying genotoxic compounds that show differential cytotoxicity against isogenic chicken DT40 cell lines with known DNA damage response pathways - wild type cell line (AID 743012). Also: nearly all actives have a fitted effect of over 60% in size. Also: potency is read from the fitted curve at half-maximal effect. The gist of the method:
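Cytotoxicity in repair-proficient parental chicken DT40 cells serves as the comparator for Rad54/Ku70- and Rev3-deficient lines. Cells were exposed to compounds for 40 h at 37 C/5% CO2, and ATP-based luminescence (CellTiter-Glo) measured viability.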

A short description of assay [3]: qHTS assay for identifying genotoxic compounds that show differential cytotoxicity against isogenic chicken DT40 cell lines with known DNA damage response pathways - Rev3 mutant cell line (AID 743014). Also: nearly all actives have a fitted effect of over 55% in size. Also: potency is read from the fitted curve at half-maximal effect.
The nature of assay [4]: qHTS assay for identifying genotoxic compounds that show differential cytotoxicity against isogenic chicken DT40 cell lines with known DNA damage response pathways - Rad54/Ku70 mutant cell line (AID 743015). Also: nearly all actives have a fitted effect of over 60% in size. Also: potency is read from the fitted curve at half-maximal effect.
The nature of assay [5]: qHTS assay to identify small molecule antagonists of the androgen receptor (AR) signaling pathway - cell viability counter screen (AID 743033; also: nearly all actives have a fitted effect of over 45% in size; also: potency is read from the fitted curve at half-maximal effect).
The target of assay [6] is Androgen receptor (Homo sapiens) (UniProt P10275). As to the kind of experiment: qHTS assay to identify small molecule antagonists of the androgen receptor (AR) signaling pathway (AID 743035; active = well fitted inhibition curve with a large enough effect in the signal ratio in the repeat runs, not every such curve was filed as active; inconclusive = weak or mixed curves, or effect the other way; inactive = no such curve, though single readings can be large or run the other way; the % refers to the signal ratio; also: potency is read from the fitted curve at half-maximal effect). In a few lines:
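Steps: seed AR-UAS-bla GripTite HEK293 cells, incubate 4 h at 37C; pin in test compound, then add agonist R1881; incubate 16 h at 37C; add LiveBLAzer B/G FRET substrate, 2 h at room temperature; read fluorescence.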

Assay [7] has the same target. As to the kind of experiment: qHTS assay to identify small molecule agonists of the androgen receptor (AR) signaling pathway (AID 743036; active = well fitted activation curve with a large enough effect in the signal ratio in the repeat runs, with a control signal flat, not every such curve was filed as active; inconclusive = weak or mixed curves, or effect the other way; inactive = no such curve, though single readings can be large or run the other way; the % refers to the signal ratio). The gist of the method: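 Quantitative HTS of the Tox21 10K library in HEK293 cells bearing a stably integrated UAS-controlled beta-lactamase reporter. Compound exposure lasted 16 h at 37C. Reporter activity was detected by FRET substrate fluorescence after 2 h at room temperature.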

Assay [8] has the same target. As to the kind of experiment: qHTS assay to identify small molecule agonists of the androgen receptor (AR) signaling pathway using the MDA cell line (AID 743040; also: nearly all actives have a fitted effect of over 20% in size). The gist of the method:
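Testing was done with the MDA-kb2 AR-luc line, a human breast carcinoma stably transfected with MMTV-luciferase containing AR and GR response elements. Cells were exposed 16 h at 37C before ONE-Glo luminescence detection.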

Assay [9] is described as follows: qHTS assay to identify small molecule antagonists of the androgen receptor (AR) signaling pathway using the MDA cell line - cell viability counter screen (AID 743041; also: nearly all actives have a fitted effect of over 45% in size; also: potency is read from the fitted curve at half-maximal effect). In a few lines: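 Compound exposure lasted 16 h at 37C in MDA-kb2 AR-luc cells stimulated with R1881. Protease-based CellTiter-Fluor reagent was applied for the final 30 min and fluorescence measured.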

In assay [10] the target is Androgen receptor (Homo sapiens) (UniProt P10275). As to the kind of experiment: qHTS assay to identify small molecule antagonists of the androgen receptor (AR) signaling pathway using the MDA cell line (AID 743042; also: nearly all actives have a fitted effect of over 55% in size; also: potency is read from the fitted curve at half-maximal effect). The gist of the method: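 MDA-kb2 breast carcinoma cells carrying MMTV-luciferase (AR/GR responsive) were co-treated with compounds and the agonist R1881 for 16 h at 37C. Inhibition read as ONE-Glo luminescence; CellTiter-Fluor fluorescence measured in parallel for cytotoxicity.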

A short description of assay [11]: qHTS assay to identify small molecule antagonists of the thyroid receptor (TR) signaling pathway (AID 743065). Also: nearly all actives have a fitted effect of over 55% in size. Also: potency is read from the fitted curve at half-maximal effect. In a few lines: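 GH3.TRE-Luc rat pituitary cells (two TREs driving luciferase) were dosed with compound, then stimulated with 1 nM T3 (final) for 23.5 h at 37 C. ONE-Glo luminescence was the read-out, with CellTiter-Fluor fluorescence as the cytotoxicity counter-screen.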

Assay [12] relates to thyroid hormone receptor (rat, GH3 cells). As to the kind of experiment: qHTS assay to identify small molecule agonists of the thyroid receptor (TR) signaling pathway (AID 743066; calls by dose curve).
A short description of assay [13]: qHTS assay to identify small molecule antagonists of the estrogen receptor alpha (ER-alpha) signaling pathway - cell viability counter screen (AID 743074; calls by dose curve; also: nearly all actives have a fitted effect of over 45% in size; also: potency is read from the fitted curve at half-maximal effect).
The target in assay [14] is Estrogen receptor (Homo sapiens) (UniProt P03372). As to the kind of experiment: qHTS assay to identify small molecule agonists of the estrogen receptor alpha (ER-alpha) signaling pathway (AID 743075; calls by dose curve; also: potency is read from the fitted curve at half-maximal effect).
Assay [15] shares this target. The experiment in a line: qHTS assay to identify small molecule agonists of the estrogen receptor alpha (ER-alpha) signaling pathway using the BG1 cell line (AID 743079). Also: nearly all actives have a fitted effect of over 20% in size. Particulars: BG1Luc4E2 cells, ERE-luciferase agonist, 22 h; activation: at 70.3 µM (top of the series).
A short description of assay [16]: qHTS assay to identify small molecule antagonists of the estrogen receptor alpha (ER-alpha) signaling pathway using the BG1 cell line (AID 743080; calls by dose curve;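 also: BG1 cells stimulated with 17beta-estradiol alongside compound; nearly all actives have a fitted effect of over 25% in size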). In a few lines: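 After 5 days in phenol-red-free 10% charcoal-stripped FBS medium, BG1-Luc-4E2 cells were seeded, left 24 h at 37 C, co-treated with compounds and 17beta-estradiol for 21.5 h, then assayed for viability and luciferase.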

Assay [17] is described as follows: qHTS assay to identify small molecule antagonists of the estrogen receptor alpha (ER-alpha) signaling pathway using the BG1 cell line - cell viability counter screen (AID 743081).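 Also: compound given together with 17beta-estradiol as the ER stimulus; nearly all actives have a fitted effect of over 45% in size.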 Also: potency is read from the fitted curve at half-maximal effect.
For the next assay, the target named is Aromatase (Homo sapiens) (UniProt P11511). As to the kind of experiment: qHTS assay to identify aromatase inhibitors (AID 743083). Also: nearly all actives have a fitted effect of over 55% in size. Also: potency is read from the fitted curve at half-maximal effect.
Assay [18] is described as follows: qHTS assay to identify small molecule antagonists of the thyroid receptor (TR) signaling pathway - cell viability counter screen (AID 743064). Also: nearly all actives have a fitted effect of over 50% in size. Also: potency is read from the fitted curve at half-maximal effect. In a few lines: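 Rat GH3 pituitary tumor cells stably expressing two TR response elements driving luciferase were plated, rested 4 h, then dosed with library compounds and T3 (1 nM final). After 23.5 h at 37 °C, CellTiter-Fluor was added for 30 min and fluorescence recorded.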

Assay [19] concerns the target Estrogen receptor (Homo sapiens) (UniProt P03372). The experiment in a line: qHTS assay to identify small molecule antagonists of the estrogen receptor alpha (ER-alpha) signaling pathway (AID 743069; active = well fitted curve in the direction sought with a large enough effect in the signal ratio in the repeat runs, not every such curve was filed as active; inconclusive = weak or mixed curves, or effect the other way; inactive = no such curve, though single readings can be large or run the other way; the % refers to the signal ratio). In a few lines: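 In this cell-based reporter format, GripTite HEK293 cells harbouring ER-alpha-UAS-bla were grown overnight with 2% charcoal-stripped FBS, dosed with DMSO-dissolved compounds, then challenged with 17beta-estradiol. After 18 hr at 37C, beta-lactamase activity was detected by FRET fluorescence.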

These results are taken from PubChem BioAssay (Tox21).

The structures appear in SMILES notation. “And” between values parts separate entries of the source, which are not always exact repeats. Identical values can stand only once. Unmarked numbers belong to inactive results. The source made the active and inactive calls. Unless noted, calls follow the shape of the dose curve; as a rule, active = well fitted curve in the direction sought with a large enough effect in the repeat runs; inconclusive = weak or mixed curves; inactive = no such curve, though single readings can be large; an effect the other way counts as inactive or inconclusive.
% is scaled to controls: 0 for no effect and ±100 for the full control effect.

Sequence of Aromatase (Homo sapiens) (P11511 whole entry, looked up): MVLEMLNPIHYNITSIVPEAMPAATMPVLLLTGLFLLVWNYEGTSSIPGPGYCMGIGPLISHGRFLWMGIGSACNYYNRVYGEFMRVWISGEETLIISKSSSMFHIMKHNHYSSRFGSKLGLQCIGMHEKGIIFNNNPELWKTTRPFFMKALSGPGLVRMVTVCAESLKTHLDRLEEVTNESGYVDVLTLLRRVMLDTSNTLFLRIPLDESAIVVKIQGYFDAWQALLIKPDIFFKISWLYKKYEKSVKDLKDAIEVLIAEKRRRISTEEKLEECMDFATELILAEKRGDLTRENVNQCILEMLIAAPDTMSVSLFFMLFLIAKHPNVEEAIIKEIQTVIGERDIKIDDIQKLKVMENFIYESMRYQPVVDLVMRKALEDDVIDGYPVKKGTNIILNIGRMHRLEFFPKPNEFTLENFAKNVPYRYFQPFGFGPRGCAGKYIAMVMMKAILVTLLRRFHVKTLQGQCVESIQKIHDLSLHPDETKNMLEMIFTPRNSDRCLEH
Sequence of Estrogen receptor (Homo sapiens) (P03372 whole entry, looked up): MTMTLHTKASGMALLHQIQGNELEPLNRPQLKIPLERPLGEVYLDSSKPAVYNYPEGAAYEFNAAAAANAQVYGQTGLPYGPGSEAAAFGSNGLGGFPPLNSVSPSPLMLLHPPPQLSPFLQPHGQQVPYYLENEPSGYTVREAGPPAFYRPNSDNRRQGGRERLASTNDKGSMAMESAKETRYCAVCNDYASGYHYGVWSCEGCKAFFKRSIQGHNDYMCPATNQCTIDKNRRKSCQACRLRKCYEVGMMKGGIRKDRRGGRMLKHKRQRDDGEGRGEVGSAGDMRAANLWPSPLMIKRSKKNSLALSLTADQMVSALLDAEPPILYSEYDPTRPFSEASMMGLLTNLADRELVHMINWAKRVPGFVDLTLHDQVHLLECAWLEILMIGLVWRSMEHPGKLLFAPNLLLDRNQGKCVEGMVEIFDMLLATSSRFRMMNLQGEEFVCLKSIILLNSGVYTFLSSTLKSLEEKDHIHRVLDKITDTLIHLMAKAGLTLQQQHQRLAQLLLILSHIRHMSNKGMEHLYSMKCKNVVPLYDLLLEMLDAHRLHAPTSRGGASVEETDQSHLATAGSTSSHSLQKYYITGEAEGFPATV
Sequence of Androgen receptor (Homo sapiens) (P10275 whole entry, looked up): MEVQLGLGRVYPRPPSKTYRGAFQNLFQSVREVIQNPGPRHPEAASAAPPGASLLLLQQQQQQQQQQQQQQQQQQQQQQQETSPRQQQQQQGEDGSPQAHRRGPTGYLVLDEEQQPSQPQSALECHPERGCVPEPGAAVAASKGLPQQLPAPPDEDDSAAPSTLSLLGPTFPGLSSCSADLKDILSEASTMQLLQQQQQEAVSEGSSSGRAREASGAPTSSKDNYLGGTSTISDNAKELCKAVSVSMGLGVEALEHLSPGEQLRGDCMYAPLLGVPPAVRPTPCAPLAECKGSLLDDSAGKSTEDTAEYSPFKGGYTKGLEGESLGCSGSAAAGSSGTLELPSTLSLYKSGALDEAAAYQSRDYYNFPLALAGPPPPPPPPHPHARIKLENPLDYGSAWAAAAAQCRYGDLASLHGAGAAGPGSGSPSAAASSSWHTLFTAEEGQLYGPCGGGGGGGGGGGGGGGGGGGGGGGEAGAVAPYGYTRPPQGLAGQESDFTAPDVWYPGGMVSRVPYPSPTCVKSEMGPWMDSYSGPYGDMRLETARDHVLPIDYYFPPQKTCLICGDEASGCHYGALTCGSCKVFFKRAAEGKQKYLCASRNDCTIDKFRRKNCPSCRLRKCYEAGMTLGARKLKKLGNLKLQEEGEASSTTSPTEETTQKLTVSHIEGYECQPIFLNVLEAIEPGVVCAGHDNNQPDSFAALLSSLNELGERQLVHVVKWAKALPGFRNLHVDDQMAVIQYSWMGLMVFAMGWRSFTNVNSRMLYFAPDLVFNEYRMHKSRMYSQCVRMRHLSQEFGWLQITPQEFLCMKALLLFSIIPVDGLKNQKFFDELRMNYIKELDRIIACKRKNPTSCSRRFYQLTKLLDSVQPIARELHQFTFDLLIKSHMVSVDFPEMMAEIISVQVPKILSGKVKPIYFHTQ

`S=C=Nc1ccccc1`: the Potency entry in assay [1], in assay [2], in assay [3], in [4], in assay [5] and in [6] was “inactive” in each case. For the same compound, the Potency entry in assay [9], in assay [10], in assay [11], in assay [12], in assay [13] and in assay [14] was “inactive” throughout. The Potency entry (in [15]; in assay [16]; in [17]; with Aromatase (Homo sapiens)) was “inactive” each time. In addition, the result in assay [7] and in [8] was inactive.

Consider `CCC[CH2][Sn]([CH2]CCC)([CH2]CCC)[O][Sn]([CH2]CCC)([CH2]CCC)[CH2]CCC`, for which the Potency is 1.35 µM (active) in assay [1]; 336 nM (active) in assay [2]; 300 nM (active) in assay [3]; 267 nM (active) in assay [4]; 603 nM (active) in assay [5]; 0.427 µM (active) in [6]. The Potency was 1.5 µM (active) in assay [9], 844 nM (active) in [10], 0.852 µM (active) in assay [13] and 2.67 µM (active) with Aromatase (Homo sapiens). Further, in assay [8], the activity change was -9.89% [at 8.47 µM]. In assay [18], the activity change, negative = cytotoxic is 15.8% [at 8.44 µM]. In addition, in [11], the activity, negative = inhibition is 7.29% [at 8.44 µM].

`O=C1C2(Cl)C3(Cl)C4(Cl)C(Cl)(Cl)C5(Cl)C3(Cl)C1(Cl)C5(Cl)C24Cl` (stereo not drawn): the Potency in assay [1] was 24.1 µM (active); in assay [2], 30.1 µM (active) and 29.3 µM (active); in [3] it was 13.5 µM (active) and 32.9 µM (active); in assay [4] it was 19 µM (active) and 26.1 µM (active); in assay [5], 38.3 µM (active) and 46.9 µM (active); in assay [6] it was 23.5 µM (active). The Potency in [10] is 60100 nM (active); in assay [18], 9.53 µM (active) and 13.1 µM (active); in [11], 9.53 µM (active) and 11.7 µM (active); in assay [13] it was 54 µM (active); with Aromatase (Homo sapiens), 26.9 µM (active) and 52.2 µM (active). Also, in [8], the outcome was inactive. Also, the Potency result in assay [12] and in [17] was “inactive” each time.

Turning to `ClCBr`, the Potency result in [1], in [2], in assay [3], in assay [4], in assay [5] and in assay [9] was “inactive” in each case. Further, the Potency result in [18], in assay [11], in assay [12], in assay [19], in assay [13] and in assay [14] was “inactive” each time. Besides, the Potency result (in [16]; in assay [17]; with Aromatase (Homo sapiens)) was “inactive” in each case.

With `CC(=O)[O][Pb]([c]1ccccc1)([c]1ccccc1)[c]1ccccc1`, the Potency in assay [1] was 0.776 µM (active); in assay [2], 154 nM (active); in assay [3], 122 nM (active); in [4] it was 122 nM (active); in [5], 549 nM (active); in [9], 1.72 µM (active). In addition, the Potency was 611 nM (active) in assay [10]; 686 nM (active) in [18]; 77 nM (active) in assay [11]; 6.92 µM (active) in [13]; 49 µM [inconclusive] (active) in [14]; 10.9 µM (active) in assay [17]. In addition, the Potency with Aromatase (Homo sapiens) was 0.193 µM (active). The call in [8] was inactive.

For the compound `CC(C)=CC1C(C(=O)OC(C#N)c2cccc(Oc3ccccc3)c2)C1(C)C` (stereo not drawn), the Potency result in assay [1], in assay [2], in [3], in [4], in assay [5] and in assay [6] was “inactive” each time. In addition, the Potency result (in assay [9]; in [10]; in assay [12]; in assay [17]; in the assay with Aromatase (Homo sapiens)) was “inactive” each time. Besides, the result in assay [7] and in [8] was inactive.

For `C[N+]1(C)[C@@H]2CC[C@H]1CC(OC(=O)C(CO)c1ccccc1)C2` (stereo partly drawn), the Potency entry in assay [1], in assay [2], in assay [3], in [4], in [5] and in assay [9] was “inactive” throughout. The Potency result (in assay [18]; in assay [12]; in [13]; in assay [17]; with Aromatase (Homo sapiens)) was “inactive” throughout.

As to `CCOP(=O)(Sc1ccccc1)Sc1ccccc1`, the Potency result in [1], in assay [3], in assay [4], in assay [5], in assay [9] and in assay [18] was “inactive” each time. Besides, the Potency entry in [13], in assay [14] and in assay [17] was “inactive” each time. In assay [2], the Potency is 24300 nM (active).
